# Experimental data published in ChEMBL document CHEMBL5308504, “Tm Shift (DSF) assay results for EUbOPEN Chemogenomics Library” (2023).
# What was measured:
# [1] = target: Bromodomain-containing protein 4 (Homo sapiens) (UniProt O60885); settings: Compound concentration 20.0 uM, Protein concentration 2.0 uM, Result type QC Liability
# [2] = target: T1, Transcription intermediary factor 1-alpha (Homo sapiens) (UniProt O15164); settings: Compound concentration 20.0 uM, Protein concentration 2.0 uM, Result type QC Liability
# T1 sequence (whole entry): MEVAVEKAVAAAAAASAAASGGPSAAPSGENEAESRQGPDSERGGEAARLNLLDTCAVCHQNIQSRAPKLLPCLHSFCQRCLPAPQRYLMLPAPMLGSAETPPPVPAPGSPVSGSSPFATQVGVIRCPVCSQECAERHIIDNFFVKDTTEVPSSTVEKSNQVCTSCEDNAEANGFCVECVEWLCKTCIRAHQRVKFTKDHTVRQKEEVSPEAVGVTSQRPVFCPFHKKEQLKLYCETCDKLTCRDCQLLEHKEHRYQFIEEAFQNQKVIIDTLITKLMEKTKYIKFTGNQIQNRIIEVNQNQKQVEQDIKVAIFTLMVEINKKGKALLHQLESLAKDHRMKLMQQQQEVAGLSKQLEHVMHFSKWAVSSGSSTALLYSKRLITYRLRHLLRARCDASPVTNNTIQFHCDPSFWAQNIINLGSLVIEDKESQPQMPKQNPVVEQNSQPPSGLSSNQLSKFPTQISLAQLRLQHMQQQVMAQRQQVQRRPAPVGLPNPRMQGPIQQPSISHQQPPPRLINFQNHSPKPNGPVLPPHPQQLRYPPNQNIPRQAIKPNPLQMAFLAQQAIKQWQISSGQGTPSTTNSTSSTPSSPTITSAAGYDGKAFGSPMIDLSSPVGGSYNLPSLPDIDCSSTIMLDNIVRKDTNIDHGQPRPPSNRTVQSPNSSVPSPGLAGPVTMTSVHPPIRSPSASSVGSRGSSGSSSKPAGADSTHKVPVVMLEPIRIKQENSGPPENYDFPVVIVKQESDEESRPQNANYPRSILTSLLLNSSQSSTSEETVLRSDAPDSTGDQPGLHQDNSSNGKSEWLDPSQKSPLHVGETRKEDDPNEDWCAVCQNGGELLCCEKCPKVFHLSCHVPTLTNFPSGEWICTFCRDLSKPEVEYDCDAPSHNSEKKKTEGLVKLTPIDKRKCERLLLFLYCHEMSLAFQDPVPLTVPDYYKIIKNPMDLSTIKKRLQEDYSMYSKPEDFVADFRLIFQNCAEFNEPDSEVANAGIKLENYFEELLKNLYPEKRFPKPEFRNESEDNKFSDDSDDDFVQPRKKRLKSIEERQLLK
SMILES,ΔTm [1] [°C],ΔTm [2] [°C]
COc1ccc(Br)cc1S(=O)(=O)NC(=O)/C=C/c1cc(Cl)ccc1Cc1ccc2ccccc2c1,-4.74,-0.55
CC1=C(C(=O)OCCO)[C@@H](c2ccc(C#N)cc2)NC(=O)N1c1cccc(C(F)(F)F)c1,0.01,0.4
CCc1cnn2c(NCc3ccc[n+]([O-])c3)cc(N3CCCCC3CCO)nc12 (stereo not given),-0.63,-2.72
N[C@@H]1CCCC[C@H]1Oc1ccc2ncc(-c3cc4ccccc4o3)n2n1,-0.47,-0.16
CC1(C)Cc2nc(C3CCCC3)c([C@@H](F)c3ccc(C(F)(F)F)cc3)c(C3CCCCC3)c2[C@@H](O)C1,0.17,0.34
O=C(Cc1ccccc1)Nc1nnc(N2CC[C@@H]3[C@H]2CN3c2cccnn2)s1,-3.72,-3.22
O=C(Nc1ccccc1C(=O)O)c1cc(S(=O)(=O)c2ccccc2)ccc1Cl,2.09,0.36
CN(C1CCc2c(c3ccccc3n2CC(=O)O)C1)S(=O)(=O)c1ccc(F)cc1 (stereo not given),-1.34,-0.54
Cn1cc(-c2ccc(-c3cncc(Cl)c3N3CCC4(CCNC4=O)CC3)cc2)cn1,0.07,-2
Cn1cc(NC(=O)c2ccc3nc4n(c3c2)CCCNC4=O)nc1C(=O)NC1CCCC1,-1.16,-2.92
CCn1c(CNC(=O)c2ncc(C)nc2N)[n+](CC)c2ccc(C(=O)N(C)CCN(C)C)cc21,-1.53,-0.01
CCN1C(=O)N(c2c(F)c(OC)cc(OC)c2F)Cc2cnc3[nH]c(CN4CCOCC4)cc3c21,-1.4,-3.85
c1ccc2c(c1)SCc1c-2[nH]c2ccccc12,-15.3,-7.68
Cc1ccc(NC(=O)c2ccc3c(c2)OCCO3)cc1NC(=O)c1ccc2nc(OCCN3CCCC3)ccc2c1,-12.8,-0.86
O=C(O)/C=C/c1ccc(Cn2ccnc2)cc1,-0.17,-0.33
NC(=O)c1sc2nc(N3CCC(NC[C@H](O)c4ccccn4)CC3)cc(C(F)(F)F)c2c1N,-3.3,-3.39
CC1(C)CCC(CN2CCN(c3ccc(C(=O)NS(=O)(=O)c4ccc(NCC5CCOCC5)c([N+](=O)[O-])c4)c(Oc4cnc5[nH]ccc5c4)c3)CC2)=C(c2ccc(Cl)cc2)C1,-1.82,-1.45
CN1CCN(c2ccc(Nc3ncc4cc5n(c4n3)C3(CCCCC3)CNC5=O)nc2)CC1,-0.66,-0.72

SMILES,ΔTm [1] [°C],ΔTm [2] [°C]
CNc1nc(-c2ccc3c(N)n[nH]c3c2)cc(N2C[C@@H](C(=O)NC3CCCCC3)CC[C@H]2C)n1,0.26,-2.05
CN(C)C/C=C/C(=O)Nc1cccc(S(=O)(=O)N2CCC(NC(=O)c3n[nH]cc3NC(=O)c3c(Cl)cc(Cl)cc3Cl)CC2)c1,-1.08,0.7
NC(=O)OC[C@H](NC(=O)Cn1nc(-c2ccc(Cl)cc2)n(C[C@H](O)C(F)(F)F)c1=O)c1cccc(C(F)(F)F)c1,0.39,0.59
Cc1ccc(-n2nc(C(C)(C)C)cc2NC(=O)Nc2ccccc2F)cc1,-1.72,-1.64
CCS(=O)(=O)c1cc2cc(C[C@](O)(CC(C)(C)c3ccc(F)cc3C(N)=O)C(F)(F)F)[nH]c2cn1,-2.16,0.37
O=C1CCCc2[nH]c(-c3ccnc(NCC4CC4)c3)c(Nc3ccccc3)c21,-0.67,-0.08
CN[C@@H](C)C(=O)N[C@H](C(=O)N1CCC[C@H]1C(=O)N[C@H]1c2ccccc2C[C@H]1OCC#CC#CCO[C@@H]1Cc2ccccc2[C@@H]1NC(=O)[C@@H]1CCCN1C(=O)[C@@H](NC(=O)[C@H](C)NC)C1CCCCC1)C1CCCCC1,-4.51,-2.69
CC1(C)C[C@@H]1C(=O)N/C(=C\CCCCSC[C@H](N)C(=O)O)C(=O)O,-2.05,-0.56
COCCc1ccc(-c2c(C)nc3c(N4CCOCC4)ccnn23)cn1,-1.01,-1.13
CCCCC[C@@](C)(O)/C=C/[C@H]1C(=O)CC(O)C1C/C=C\CCCC(=O)O (stereo not given in full),-1.7,-0.59
CCOC(=O)Nc1ccc2c(c1)N(C(=O)CN(CC)CC)c1ccccc1CC2,-1.53,-1.69
C[C@@H]1C[C@H](C)CN(c2ncc(Cl)c(Nc3ccc4c(c3)cc(OC(C)(C)C(=O)O)c(=O)n4C)n2)C1,-0.93,0.15
Cc1cc(=O)n(C)c2cc(N3C(=O)CC[C@H](NS(=O)(=O)CC(C)C)[C@H]3c3ccc(Cl)cc3)ccc12,-3.01,-3.49
CCCCCCC(Sc1nc(Cl)cc(NCc2ccc(-c3ccccc3)cc2)n1)C(=O)O (stereo not given),-1.48,0.51
COc1cc2ncnc(Nc3ccc(F)c(Cl)c3)c2cc1OCCN(C)C[C@H](C)O,-3.09,-1.09
CC(=O)Nc1nc(CN2CCC[C@H](Cc3cc(C)nc(C)c3)C2)cs1,0.35,-1.42
CC(C)Oc1ccc(Cc2ccc(NC3=NCCN3)cc2)cc1,-1.86,-0.24
